Measurements from ChEMBL document CHEMBL3988442, “University of Dundee, Small-Polar-MMV Screening Library” (2021).
The whole screen tested about 48,000 compounds, of which about 13,000 (27%) showed an effect of 50% or more. The list shows a part of the results.

Each molecule was assayed on Wolbachia pipientis (assay: Anti-Wolbachia Cell-Based Screen). Conditions: 5 µM.
Type: functional
Set-up: scale not given: in the data most compounds retested in dose-response had high values

Structure (SMILES)	Percent Effect [%]
CN(C)CCO[C@H]1C[C@@H](O)C12CCN(c1cnccn1)CC2	0.5833
C/C=C(\C)CN(CCN1CCOCC1)Cc1ccco1	118.7
N#CCCN(Cc1ccco1)C(=O)CCCNC(=O)c1ccccc1	3.869
CCn1cnnc1CNC(=O)N1CCCCCC1	138.5
CCCNC(=O)CCNC(=O)c1ccccc1N1CCOCC1	6.654
O=C(Cn1cc(C2CC2)nn1)NC(c1cc(F)ccc1F)C1CC1 (configuration not stated)	-5.532
CSc1ccc(NC(=O)NCC(O)C2CC2)cc1F (configuration not stated)	-6.513
Oc1ccc(-c2c(-c3ccccc3)ncn2C2CCNC2)cc1 (configuration not stated)	5.17
Cc1ccc(C(=O)N2CCc3ncc(Cn4cccn4)n3CC2)cn1	106.9
Cc1ccc(-c2nc(CC(=O)NCC3CCCN(C(C)C)C3)cs2)o1 (configuration not stated)	19.88
CCOC(=O)CN1CC(c2nc(-c3ccsc3)no2)C1.O=C(O)C(=O)O	-3.591
Cc1ccc(C(O)CNC(=O)CCCc2ccccn2)o1 (configuration not stated)	-12.57
O=C(c1cccnc1-n1cncn1)N1CCN(CC2CC2)CC1	-14.6
C/C=C(\C)CN1C[C@H](c2cccc(OC)c2)[C@@H](N)C1	1.044
Cc1nc(CNc2nc3c(s2)c(C)nn3C)cs1	-20.12
CN(Cc1ccccc1)CC(O)Cn1cnc2ccsc2c1=O (configuration not stated)	-0.02665
O=C(c1ccc(Cl)cc1)N1CCC(N2CCCNC2=O)CC1	102
N#CC1COCCN1S(=O)(=O)c1ccc(F)c(Br)c1 (configuration not stated)	-8.72
CC(C)(C)CC(=O)NC(C)(C(N)=O)c1cccc(Cl)c1 (configuration not stated)	91.43
COc1ccc(CN2CCC[C@@H]3CN(C(=O)c4ccco4)C[C@@H]32)cc1.O=C(O)C(F)(F)F	6.144
N#Cc1ccc(CNC2CCN(CCc3ccncc3)CC2)cc1	-19.98
CN1CC(NC(=O)Cc2csc(C(C)(C)C)n2)CCC1=O (configuration not stated)	-3.161

Structure (SMILES)	Percent Effect [%]
CCNC(=O)c1cc(OC)c(OC)cc1N(C)S(C)(=O)=O	-20.94
O=C(NCCCO)Nc1cnc2cc(Cl)ccc2c1O	96.93
CCc1nc2n(n1)CC(NCc1cc3ccccc3o1)CC2 (configuration not stated)	-28.44
O=C(Cc1cccs1)NCC1COCc2c(-c3ccoc3)nnn2C1 (configuration not stated)	-2.287
O=C(Nc1cc(-c2ccncc2)no1)C1CCCCC1	-8.136
O=C1CCCN1Cc1nnc2n1CCN(Cc1ccco1)C2	88.52
CCc1cc(O)nc(C2CCCN2C(=O)c2cccnc2)n1 (configuration not stated)	-9.162
Cn1ccnc1CN1C[C@@H](CN2CCCC2)[C@@H](CO)C1	2.193
CCSc1cc(C(=O)NC(C)c2cccc(N3CCOC3=O)c2)ccn1 (configuration not stated)	-4.217
COCCC(=O)N(Cc1ccccn1)Cc1ccccc1C	13.85
CC(C)N1CCC(Cc2cncc(-c3cc(F)ccc3C(=O)O)n2)CC1	98.45
Cc1ccc(CN(Cc2nc3c(cnn3C)c(=O)[nH]2)C2CC2)o1	96.47
CCN(C(=O)COC)C(c1cccnc1)c1cc(C)cc(C)c1 (configuration not stated)	20.72
COc1ccc(F)cc1C(=O)N(C)[C@@H]1CC[C@@H](O)[C@@H]1O	132.3
CSc1cc2c(cc1NC(=O)NCC1CCOC1)OCCO2 (configuration not stated)	0.9768
O=C(NCc1ccc(OCC2CC2)nc1)Nc1c(F)cccc1F	-3.933
O=C(O)C(F)(F)F.O=C(O)C(F)(F)F.O=C(c1cccnc1)N1CCn2nnc(COc3cccnc3)c2C1	-17.53
CC(=O)c1cccc(OCCCC(=O)N(C)Cc2cccc(O)c2)c1	-0.5874
CC(C(=O)NCC(C)(C)c1ccc2c(c1)OCO2)n1ccnc1 (configuration not stated)	97.89
CCc1noc(C(C)SCCS(C)(=O)=O)n1 (configuration not stated)	3.138
CSc1ccccc1CN1C[C@@H]2CC[C@H](C1)N(CC1CC1)C2=O	-21.61
NC(=O)C1CCN(C(=O)Cc2cnc(-c3c(Cl)cccc3Cl)s2)CC1	112.4

Structure (SMILES)	Percent Effect [%]
CC1COCCN1C(=O)c1cnccn1 (configuration not stated)	93.18
Cc1nccnc1CCC1COCCN1C(=O)CCc1c(C)noc1C (configuration not stated)	121.1
O=C(c1ccc(N2CCCC2)nn1)N1CCCC(n2cccn2)C1 (configuration not stated)	6.785
NC(=O)c1csc(N2C[C@@H](CN3CCOCC3)[C@@H](CO)C2)n1	103.5
CCc1nc(N2CCCC(CCOC)(C(=O)O)C2)ncc1C (configuration not stated)	2.702
Cn1cnc2c1CCN(CC(=O)NC1CCCCNC1=O)C2 (configuration not stated)	2.624
CNc1ccnc(N2C[C@@H]3CC[C@H](C2)N(CCOC)C3=O)n1	-5.532
CC(=O)Nc1cccc2c1ccn2CC(=O)Nc1n[nH]c(CC(C)C)n1	102.1
COc1ccc(-c2nc(CSC3CCCCNC3=O)co2)cc1 (configuration not stated)	-25.49
CS(=O)(=O)c1ccc(C(O)CN2CCC(c3ccn[nH]3)CC2)cc1 (configuration not stated)	-3.645
COc1cccc(CCC(=O)N2CCCCC2Cn2cccn2)c1 (configuration not stated)	-6.08
CC(Oc1ccc(S(C)(=O)=O)cc1)C(=O)NC(N)=O (configuration not stated)	-0.9866
Cc1nnc(CN2CCN(C(C)c3nc(C4CC4)no3)CC2)o1 (configuration not stated)	96.71
CCn1nc(C)cc1C(=O)NCc1noc(C(C)(C)C)n1	104.1
CCOCC(=O)N1CCC(Oc2ccc(Cl)cn2)CC1	-5.53
CCc1[nH]c2c(CNc3cncc(C(=O)N(C)C)n3)cc(F)cc2c1C	-5.745
Cc1cccc(OCCC(=O)NCC(C)(C)C(N)=O)c1	-9.486
Cc1nc(CN(Cc2ccccc2)C2CCS(=O)(=O)C2)oc1C (configuration not stated)	1.056
COc1ccc(OC)c(C(=O)N(C)Cc2nnc3ccccn23)c1	126.3
Cn1cc(CN2CCCC3(CCN(c4nncs4)C3)C2)cn1.O=C(O)C(F)(F)F (configuration not stated)	-2.653
CCCn1ccc2cc(NC(=O)CC3CCCO3)ccc21 (configuration not stated)	3.072
COc1c(CNCc2cccc(CN3CCOCC3)c2)c(C)nn1C	-5.316

Structure (SMILES)	Percent Effect [%]
CNC(=O)c1cc(OC)c(OC)cc1N(C)S(C)(=O)=O	-22.7
CC(C)N1CCCC(Cc2cncc(Br)c2)CC1 (configuration not stated)	135.8
Cc1cccc(CN2CCc3ncnc(C4CC4)c3CC2)n1.O=C(O)C(F)(F)F	113.1
Cc1cc(C)c(CNC(=O)NCc2nnc3n2CCC3)c(=O)[nH]1	8.689
Cc1cccc(NC(=O)N2CCN(Cc3nnc(C(C)C)o3)CC2)c1	-19.75
CNS(=O)(=O)c1cccc(S(=O)(=O)Nc2ncc(C)s2)c1	2.588
CCN(CC1CCOC1)C(=O)c1cc(Cl)c2c(c1)OCO2 (configuration not stated)	-2.452
Cc1ccc(N2CC[C@]3(O)CCN(CCN4CCCC4=O)C[C@@H]3C2)nn1	-23.37
COc1ccccc1-c1cc(C(=O)N2CCCC2)c2cnn(C)c2n1	117.8
CN(Cc1ccco1)C[C@H]1OC[C@@H]2CCN(Cc3cccs3)C[C@@H]21.O=C(O)C(F)(F)F.O=C(O)C(F)(F)F	-12.79
CC1(C)CN(C(=O)Nc2cc(C(F)(F)F)c[nH]c2=O)CCO1	99.91
O=C(CCc1ccsc1)N(Cc1ccccn1)C1CC1	0.03996
O=C(c1ccccn1)N1C[C@@H]2CC[C@H](C1)N(C(=O)CCN1CCCC1)C2	-10.03
O=C(CS(=O)(=O)Cc1cc(Cl)c2c(c1)OCO2)N1CCCCCC1	135.5
Cc1ccc(CN2C[C@H]3C[C@H](C(=O)NCc4cccnc4)[C@@H](C2)O3)o1	-11.22
Cc1ccc(NC2CCN(C(=O)c3cccc4ncccc34)CC2)nn1	0.6647
CC(C)C1CN(C(=O)c2cc(=O)[nH]c(=O)[nH]2)CCCN1CC1CC1 (configuration not stated)	26.13
CCn1cc(C(=O)NCc2cccnc2N(C)Cc2ccccc2)cn1	2.697
COCC1CCCN(CCCc2cccc(OC)c2)C1 (configuration not stated)	6.457
COCCCN(C)C(=O)c1cccc(Nc2cnccn2)c1	100
O=S(=O)(Cc1ccccc1)NCC1CCN(c2cnccn2)CC1	-2.116
C=C(C)CN(CC)C(=O)c1cc(C)ccc1NS(C)(=O)=O	12.91

Structure (SMILES)	Percent Effect [%]
c1ccc(NCCn2cc(C3CCCNC3)nn2)cc1 (configuration not stated)	-6.163
COc1cccc(CN2CCC(Cc3cnc(CN(C)C)cn3)CC2)c1	111.9
O=C(O)C(F)(F)F.O=C(c1ccoc1)N1C[C@@H]2[C@@H](C1)OCC(=O)N2Cc1cccnc1	-4.595
Cc1ccc2c(c1)c(CNC(=O)C1CC(=O)N(CCN(C)C)C1)nn2C (configuration not stated)	14.04
O=C(O)C(F)(F)F.O=C(O)C(F)(F)F.O=C1CCC2(CCCN(Cc3nccs3)C2)N1CC1CC1 (configuration not stated)	-83.2
Cc1cccc(CN2CCC3(CCCN(C(=O)N(C)C)C3)C2=O)n1.O=C(O)C(F)(F)F (configuration not stated)	-4.614
CN(CCc1ccccc1)Cc1nc(Cc2cccc(F)c2)no1	-15.79
O=C(CCc1cn[nH]c1)N1C[C@H](CO)C[C@H](CN2CCOCC2)C1	-1.636
NC(=O)C1CCN(C(=O)Cn2nc(-c3ccccc3)oc2=O)C1 (configuration not stated)	-8.478
CCc1noc(C(C)N2CCN(Cc3nc(C)c(C)o3)CC2)n1 (configuration not stated)	17.35
CCSc1ccccc1C(=O)NCC1CCN(Cc2ccsc2)CC1	107.8
N#Cc1ccc(OC2CCN(CC(=O)NCC(F)(F)F)CC2)cc1	6.533
CC(C)Cc1noc(CN(C)C[C@]2(O)CCCN3CCCC[C@@H]32)n1	1.802
O=C(O)CCCN1C[C@@H](c2ccccc2F)[C@@]2(CCCCC(=O)N2)C1	110
Cc1cn[nH]c1C1CCCCN1C(=O)CCc1c(C)n[nH]c1C (configuration not stated)	119.5
O[C@@H]1C[C@@H](c2nc(-c3ccccc3)no2)N(Cc2ccncc2)C1	-6.257
COc1ccc(NC(C)C(=O)N2CCN(Cc3ccccc3)CC2)cn1 (configuration not stated)	10.35
O=C1N(Cc2ccc(F)c(F)c2)CCCC12CCN(C1CCSCC1)C2 (configuration not stated)	-6.504
Cc1cnn(CCC(=O)N2CCCN(c3ncccc3C#N)CC2)c1	7.127
